From PubChem BioAssay (NCI) come the findings set out here.

Test systems include HT29 colon; SNB-75 CNS; SNB-19 CNS; U251 CNS; PC-3 prostate; SK-MEL-5 melanoma; UACC-62 melanoma; LOX IMVI melanoma; SK-MEL-28 melanoma; SK-MEL-2 melanoma; EKVX NSCLC; SN12C renal; UO-31 renal; TK-10 renal; ACHN renal; CAKI-1 renal; A498 renal; MOLT-4 leukemia; SR leukemia; CCRF-CEM leukemia.
Test in all cases: NCI-60 one-dose screen, 48 h (100 = growth as untreated, 0 = no growth, -100 = all killed)
What all share (conditions): 10 µM

Compounds without any hit were thinned out: in the full panel of roughly 83,000, 20% have a hit.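 48-hour exposure, single concentration, 96-well plates; percent growth endpoint where 0 means no net growth. Active: below 10.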 A number with no mark means an inactive call. Active and inactive are the calls of the source.

As to `O=C1/C(=C\c2cn(C(=O)c3ccc(Cl)cc3)c3ccccc23)c2ccccc2N1C(=O)c1ccc(Cl)cc1`, the growth in the test on HT29 colon was 70.4%; in the test with SNB-75 CNS, 54.4%; in the test with SNB-19 CNS, 98.2%; in the test on U251 CNS it was 74.2%; with PC-3 prostate, 65.7%; in the test with SK-MEL-5 melanoma it was 74.9%. In addition, the growth was 88.9% with UACC-62 melanoma; 67.2% with LOX IMVI melanoma; 103% with SK-MEL-28 melanoma; 49.8% in the test with SK-MEL-2 melanoma; 70.7% in the test on EKVX NSCLC; 80.8% in the test on SN12C renal. Moreover, the growth in the test on UO-31 renal was 64.4%; in the test with TK-10 renal it was 55.3%; with ACHN renal it was 63.3%; with CAKI-1 renal it was 73.8%; in the test with A498 renal, 81.1%; in the test on MOLT-4 leukemia, 61.5%. In addition, in the test with SR leukemia, the growth was 56.1%.

On to `CCCCCCCCCCCCC1C/C=C\CCCC(=O)O1` (stereo unspecified), for which the growth is 107% with HT29 colon; 102% in the test on SNB-75 CNS; 110% in the test with SNB-19 CNS; 109% with U251 CNS; 112% in the test on PC-3 prostate; 109% in the test with SK-MEL-5 melanoma. Also, the growth with UACC-62 melanoma was 108%; in the test with LOX IMVI melanoma, 113%; in the test on SK-MEL-28 melanoma it was 126%; with SK-MEL-2 melanoma it was 111%; in the test with EKVX NSCLC, 94%; with SN12C renal it was 119%. The growth with UO-31 renal is 93.1%; in the test with TK-10 renal, 113%; in the test on ACHN renal, 104%; in the test with CAKI-1 renal it was 113%; with A498 renal it was 128%; with MOLT-4 leukemia, 37.4%. Also, the growth with SR leukemia was -18.4% (active).

For `COc1ccc(/C=C/C(=O)Nc2ccc(-c3nc4ccc(F)cc4s3)cc2)cc1`, the growth with HT29 colon is 101%; in the test on SNB-75 CNS it was 102%; in the test on SNB-19 CNS it was 99%; in the test with U251 CNS it was 95.4%; in the test on PC-3 prostate it was 94.6%; with SK-MEL-5 melanoma it was 86.8%. Besides, the growth was 99.8% with UACC-62 melanoma; 94.7% with LOX IMVI melanoma; 109% in the test on SK-MEL-28 melanoma; 117% in the test with SK-MEL-2 melanoma; 85.3% with EKVX NSCLC; 93.8% in the test on SN12C renal. The growth with UO-31 renal was 84.2%; in the test with TK-10 renal it was 104%; in the test with ACHN renal it was 107%; in the test with CAKI-1 renal it was 95.5%; in the test on A498 renal it was 105%; in the test with CCRF-CEM leukemia it was 81.3%. Besides, the growth was 71.8% in the test on MOLT-4 leukemia and 80.8% in the test on SR leukemia.

Consider `CO/N=C(/C(=O)NC1C(=O)N2C(C(=O)O)=C(COC(N)=O)CSC12)c1ccco1` (stereo unspecified), for which the growth with HT29 colon was 111%; in the test with SNB-75 CNS it was 91.6%; in the test on SNB-19 CNS, 95.5%; with U251 CNS, 107%; with PC-3 prostate, 101%; with SK-MEL-5 melanoma, 110%. Further, the growth with UACC-62 melanoma is 103%; in the test with LOX IMVI melanoma, 102%; in the test on SK-MEL-28 melanoma, 114%; in the test on SK-MEL-2 melanoma it was 100%; in the test on EKVX NSCLC, 99.4%; in the test on SN12C renal it was 104%. For the same compound, the growth with UO-31 renal was 83.3%; in the test with TK-10 renal it was 104%; in the test with ACHN renal, 98.3%; in the test with CAKI-1 renal, 91.3%; in the test on A498 renal, 102%; in the test with MOLT-4 leukemia it was 111%. Besides, in the test with SR leukemia, the growth is 106%.

Turning to `Nc1ccc2c(c1)Cc1cc(N)c(Br)cc1-2`, the growth with HT29 colon is 107%; in the test on SNB-75 CNS, 67.1%; in the test with SNB-19 CNS, 114%; in the test with U251 CNS, 108%; in the test with PC-3 prostate, 96.9%; in the test on SK-MEL-5 melanoma, 97.8%. In addition, the growth with UACC-62 melanoma is 96.7%; in the test on LOX IMVI melanoma it was 96.8%; in the test with SK-MEL-28 melanoma, 115%; in the test on SK-MEL-2 melanoma it was 116%; in the test on EKVX NSCLC, 46.8%; with SN12C renal, 113%. The growth was 76.9% with UO-31 renal; 138% with TK-10 renal; 87% in the test on ACHN renal; 86.6% in the test on CAKI-1 renal; 82.1% with CCRF-CEM leukemia; 94.1% with MOLT-4 leukemia.

As for `CCCCCCCCCCCCCCCCCC(=O)OCCCCCCC`, the growth was 102% in the test with HT29 colon; 98.3% in the test on SNB-75 CNS; 116% in the test on SNB-19 CNS; 100% with U251 CNS; 92.9% in the test on PC-3 prostate; 110% with SK-MEL-5 melanoma. Further, the growth in the test with UACC-62 melanoma is 110%; in the test on LOX IMVI melanoma, 96.5%; with SK-MEL-28 melanoma, 122%; in the test on SK-MEL-2 melanoma, 127%; with EKVX NSCLC, 90.8%; in the test with SN12C renal it was 105%. In addition, the growth with UO-31 renal is 87.6%; in the test with TK-10 renal, 113%; in the test on ACHN renal, 107%; in the test on CAKI-1 renal, 88%; with CCRF-CEM leukemia it was 85%.

Regarding `CCN(CC)CCOc1nc2cc(OC)c(OC)cc2c2c1-c1ccc(OC)cc1C2=O`, the growth in the test with HT29 colon was 40.4%; in the test on SNB-75 CNS, 56.5%; with SNB-19 CNS it was 73.4%; in the test on U251 CNS it was 60%; in the test with PC-3 prostate, 81.8%; with SK-MEL-5 melanoma, 91%. In addition, the growth in the test with UACC-62 melanoma was 78.9%; in the test with LOX IMVI melanoma, 30.4%; in the test on SK-MEL-28 melanoma, 112%; in the test with SK-MEL-2 melanoma it was 74.2%; in the test on EKVX NSCLC, 98.6%; in the test with SN12C renal, 80.7%. The growth in the test on UO-31 renal is 47.7%; in the test with TK-10 renal, 105%; with ACHN renal it was 56%; with CAKI-1 renal, 35.7%; with A498 renal, 96.6%; with CCRF-CEM leukemia, 22.4%. For the same compound, the results for the growth in the test on MOLT-4 leukemia and in the test on SR leukemia were 9.28% (active) and -29.6% (active), respectively.

In the case of `COc1cccc(-c2cc(-c3cccc(NS(C)(=O)=O)c3)nc(N)c2C#N)c1O`, the growth in the test with HT29 colon is 12.6%; in the test on SNB-75 CNS, -16.4% (active); in the test with SNB-19 CNS, 42.3%; in the test on U251 CNS it was 30.9%; in the test on PC-3 prostate, 16.6%; in the test on SK-MEL-5 melanoma, 11.9%. For the same compound, the growth is 52.9% with UACC-62 melanoma; 46.6% in the test on LOX IMVI melanoma; 76.7% in the test with SK-MEL-28 melanoma; 69% with SK-MEL-2 melanoma; 32.6% with EKVX NSCLC; 50.7% in the test on SN12C renal. For the same compound, the growth in the test on UO-31 renal is 15.3%; with TK-10 renal, 71.3%; in the test on ACHN renal, 43.3%; in the test on CAKI-1 renal, -11.9% (active); in the test with CCRF-CEM leukemia it was 12.3%; in the test with MOLT-4 leukemia, 35%. In addition, the growth in the test on SR leukemia was 24.6%.
